# Measurements taken from PubChem BioAssay AID1626 (SRMLSC, 2009).
# Screen size: about 220,000 compounds; about 2,000 (0.91%) were called active. About 2% were inconclusive and are not listed. Not all results are given here. Results with a measured potency or affinity are listed apart. Values without a mark were called inactive. Rule as the data show it: inconclusive = inhibition above about 80% without an active follow-up result; inactive = below that; test concentration not stated here.
# Test: M. tuberculosis H37Rv growth inhibitors, H37Rv strain (AID 1626);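 also: bacteria incubated seven days before Alamar blue readout; 0% = bacteria only wells and 100% = bacteria with antibiotic wells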
# Details: active compounds read high, concentration not given here
row,Compound,inhibition [%]
1,Cc1ccc(NC(=O)CSC2=NCCN2)cc1,-0.03
2,CCOc1ccc(NC(=O)CSc2nccn2C)cc1,-4.59
3,CCCCOc1ccc(NC(=O)CN2CCN(C(=O)OCC)CC2)cc1,-7.38
4,COc1cc2c(cc1OC)C(c1ccco1)CC(=O)N2 (stereo not drawn),-0.34
5,COc1cc(/C=C/c2ccc3cccc([N+](=O)[O-])c3n2)ccc1OCC(=O)O,6.21
6,CC(=O)Nc1ccc(/C=C/c2ccc3c([N+](=O)[O-])cccc3n2)cc1,-0.6
7,Cc1ccc(C(c2sc3nc(C)nn3c2O)N2CCOCC2)cc1 (stereo not drawn),-3.42
8,CCOC(=O)c1ccc(NC(=O)c2nc[nH]c2C(=O)NC)cc1,-7.95
9,Cc1ccc(NC(=O)c2nc[nH]c2C(=O)Nc2ccc(C)cc2)cc1,-0.81
10,CCOC(=O)c1ccc(NC(=O)c2nc[nH]c2C(=O)N[C@@H](CC(C)C)C(=O)OCc2ccccc2)cc1,-7.55
11,CNC(=O)c1[nH]cnc1C(=O)Nc1ccc(C)cc1,16.9
12,COc1ccc(NC(=O)c2nc[nH]c2C(=O)N[C@@H](C)C(=O)OC(C)(C)C)cc1,5.92
13,CNC(=O)c1[nH]cnc1C(=O)Nc1ccc(OC)cc1,5.16
14,Cc1ccc(CSc2ncnc3ccccc23)cc1,5.46
15,CCCOc1ccc(C(=O)NCC2OCCc3ccccc32)cc1OC (stereo not drawn),-1.65
16,CCOC(=O)C1CCCN(C2CC(=O)N(c3cccc(C)c3)C2=O)C1 (stereo not drawn),-3.61
17,CN(C)c1c(F)cc(C(=O)NCc2ccccc2)cc1F,-11.1
18,CN(CC(=O)Nc1ccc(Cl)cc1)CC(=O)Nc1cc(Cl)ccc1C#N,-1.32
19,ClCc1csc(N/N=C/c2cccs2)n1,-4.27
20,CNc1nc(OC)nc(N2CCOCC2)n1,-9.75
21,CSc1cccc(CN2CCN(Cc3ccccc3)C(CCO)C2)c1 (stereo not drawn),3.04
22,O=C1c2ccccc2S(=O)(=O)c2cc(C(=O)N3CCN(c4ccc(Cl)cn4)CC3)ccc21,5.58
23,CSc1nnc(-c2ccccc2)c(-c2ccccc2)n1,13.9
24,CSc1ncc(-c2ccccc2)cn1,2.05
25,COc1ccccc1-c1ccc(SCc2ccc(F)cc2)nn1,-3.99

row,Compound,inhibition [%]
1,O=C(O)/C=C/C(=O)Nc1ccc(C(=O)c2ccccc2)cc1,-9.86
2,CCOc1ccc(-c2cn3ccccc3n2)cc1,1.22
3,CCOC(=O)c1cccc(S(=O)(=O)N(CCO)Cc2cc3cc(OC)ccc3[nH]c2=O)c1,-6.73
4,COc1ccc(NCc2nc3ccccc3n2CCOc2ccccc2)cc1,77.4
5,Cc1ccc(NCc2nc3ccccc3n2CCOc2ccccc2)cc1,4.17
6,CC(OC(=O)C1CC1)C(=O)Nc1cc(C(F)(F)F)ccc1Cl (stereo not drawn),-2.2
7,O=C(OC(c1ccccc1)c1nccc2ccccc12)c1cccc([N+](=O)[O-])c1 (stereo not drawn),2.31
8,CC(C)C(OC(=O)c1ccccc1)c1nccc2ccccc12 (stereo not drawn),1.56
9,O=C(CC1SC(=Nc2ccccc2)N(CCc2c[nH]c3ccccc23)C1=O)Nc1ccccc1F (stereo not drawn),11.6
10,COc1cc(/C=C(\C#N)C(=O)NCC2CCCO2)cc(OC)c1OC (stereo not drawn),2.41
11,CCCCCCN1C=CC=C/C1=C/C=C(C#N)C#N,-1.95
12,COc1ccc(C(=O)CN2CCOCC2)cc1F,-8.03
13,COc1ccc(C(O)C(CN2CCOCC2)c2ccccc2)cc1F (stereo not drawn),-9.62
14,CCCCOc1ccc(C(=O)C(CN2CCOCC2)c2ccccc2)cc1 (stereo not drawn),66.5
15,CCCOc1ccc(C(=O)C(CN2CCOCC2)c2ccccc2)cc1 (stereo not drawn),78.9
16,CC(NC1CCCCC1)C(O)C12CC3CC(CC(C3)C1)C2 (stereo not drawn),-0.62
17,CCn1nc(C(=O)OCC(=O)c2cc(C)n(Cc3cccs3)c2C)c2ccccc2c1=O,-3.97
18,CN1CCN(NC(=O)c2cccc(C(F)(F)F)c2)CC1,-1.25
19,CCNc1nc(NC(C)(C)C)nc(N(C#N)CC)n1,2.33
20,COc1ccc(Nc2nc3c(C)cccn3c(=O)c2C=NCc2ccccc2)cc1,10.2
21,Cc1cccn2c(=O)c(C=Nc3ccccc3)c(NCCO)nc12,2.59
22,COc1cc(C(=O)OCC(=O)NC2CCS(=O)(=O)C2)c([N+](=O)[O-])cc1OC (stereo not drawn),-0.03
23,COC(CC(=O)NNC(=S)Nc1ccc(Cl)cc1)OC,4.27
24,CCOC(=O)C1=C(N)N(c2ccc(N3CCCCC3)cc2)C(=O)C1,-16.5
25,Cc1ccc([N+](=O)[O-])cc1NC(=O)CN(C(=O)c1ccc(Cl)cc1)C1CCCCC1,3.68

row,Compound,inhibition [%]
1,O=C(CN(C(=O)c1ccccc1Cl)C1CCCCC1)Nc1ccc(Cl)c([N+](=O)[O-])c1,-3.85
2,Cc1ccccc1NC(=O)C(=O)NCCCN1CCOCC1,-3.37
3,COc1cc(/C=C/C(=O)c2ccc(O)cc2)ccc1OCC#N,17.5
4,COc1cccc(OCCNC(=O)c2cccc(OC)c2)c1,4.61
5,COc1cccc(/C=C/C(=O)c2ccc(C)c([N+](=O)[O-])c2)c1,17.5
6,COc1cc(C(=O)O/N=C(\N)c2cccc([N+](=O)[O-])c2)cc(OC)c1OC,-4
7,COc1cc(/C=C/C(=O)c2ccc(C)c([N+](=O)[O-])c2)cc(OC)c1O,9.83
8,COc1cccc(C(=O)/C=C/c2ccc(SC)cc2)c1,5.8
9,O=C(NCCOc1ccccc1)c1cc(C(=O)NCCOc2ccccc2)cc([N+](=O)[O-])c1,15.8
10,COc1cc(/C=C/C(=O)c2ccc(C)cc2)ccc1OCC#N,8.8
11,CC(=O)c1c(C)[nH]c(C(=O)CSc2nnc(CN3CCCCCC3=O)n2-c2ccccn2)c1C,-2.46
12,Cc1ccc(C(=O)N(c2ccccc2)C2CC(C)N(C(=O)c3ccco3)c3ccccc32)cc1 (stereo not drawn),0.9
13,CCn1c(SCC(=O)Nc2nccs2)nnc1-c1ccccc1,-4.51
14,Clc1cc2nc[nH]c2cc1Cl,-8.63
15,CCCc1cc(=O)[nH]c(SCc2csc(-c3ccccc3)n2)n1,-1.65
16,Nc1nnc(-c2cccc(F)c2)s1,1
17,CC1CN(c2ccc(S(=O)(=O)N3CCOCC3)cn2)CC(C)O1 (stereo not drawn),-1.99
18,CC(=O)c1cc(C#N)c(SCc2ccc(F)cc2)nc1C,-3.8
19,Cc1ccc(S(=O)(=O)CCN2CCC(n3cccc3)CC2)cc1,-2.9
20,COc1cc(/C=C/C(=O)c2ccccc2O)cc(OC)c1OC,-1.73
21,COc1cc(/C=C/C(=O)O)cc(OC)c1OC,-1.87
22,COc1cc(/C=C/C(=O)OCC(=O)NC(=O)NC(C)C)ccc1OCC#N,11.7
23,O=C(/C=C/c1cccc([N+](=O)[O-])c1)Nc1ccc(NC(=O)c2cccs2)cc1,3.17
24,O=C(/C=C/c1cccc([N+](=O)[O-])c1)Nc1cccc(NC(=O)c2cccs2)c1,13.1
25,COc1ccc(Oc2ccc(/C=C/C(=O)c3cccc(OC)c3)cc2[N+](=O)[O-])cc1,4.34

row,Compound,inhibition [%]
1,O=C(/C=C/c1ccc(N2CCCCC2)c([N+](=O)[O-])c1)c1ccc(O)cc1,52.4
2,COc1cc(/C=C/C(=O)OCC(=O)NC(=O)NC(C)(C)C)ccc1OCC#N,53.3
3,CCN(C(=O)CSc1nnc(-c2ccc(Cl)cc2)n1C)C1CCS(=O)(=O)C1 (stereo not drawn),1.77
4,O=C(NCc1nnc(SCC(=O)N2CCOCC2)o1)c1cccs1,3.48
5,COc1ccc(-n2cc(CNCCN3CCOC3=O)c(-c3ccccc3Cl)n2)cc1,2.78
6,COC(=O)NC(NC(=S)Nc1cccc(C)c1)C(Cl)(Cl)Cl (stereo not drawn),-2.36
7,O=C(/C=C/c1ccccc1)NC1CC2CCC1C2 (stereo not drawn),0.01
8,O=C(/C=C/c1ccc([N+](=O)[O-])cc1)NC1CC2CCC1C2 (stereo not drawn),73.7
9,CN(C)/C=C/C(=O)c1cccc([N+](=O)[O-])c1,6.88
10,O=C(/C=C/c1ccccc1F)c1ccoc1,2.06
11,O=c1c2ccccc2ncn1CCOCCOc1cccc(Br)c1,-2.48
12,CC(C)(C)c1ccc(OCCOc2ccc(C(C)(C)C)cc2NC=O)c(NC=O)c1,7.57
13,Cc1cc(NC(=O)CSc2ccc(-c3cccc([N+](=O)[O-])c3)nn2)no1,13.3
14,Cn1c(O)c(N=NC(=O)C2COc3ccccc3O2)c2ccccc21 (stereo not drawn),2.52
15,COc1ccc(Br)cc1CN(C)C(C)C(=O)Nc1cc([N+](=O)[O-])ccc1OC (stereo not drawn),6.06
16,O=Nc1c(O)n(Cc2cccc(Cl)c2)c2ccccc12,-7.32
17,c1ccc(Cc2nn3c(COc4ccccc4)nnc3s2)cc1,8.35
18,CSc1nc(C)c(Cc2c(F)cccc2Cl)c(=O)[nH]1,-5.44
19,C=C(C)C1CC=C(CN2CC(C)OC(C)C2)CC1 (stereo not drawn),-0.53
20,COC(=O)COc1c(Cl)cc(Cl)c2ccc(C)nc12,70.4
21,Cc1ccc2c(Cl)cc(Cl)c(OCC(=O)N(C(C)C)C(C)C)c2n1,7.37
22,Cc1ccc(NC(=O)CN(C)C(=O)COc2c(Cl)cc(Cl)c3ccc(C)nc23)cc1,5.82
23,Cc1ccc2c(Cl)cc(Cl)c(OCC(=O)O)c2n1,-9.9
